Only some compounds are listed: those with a hit (about 2.2% of all), similar ones and a draw of the others.
HTR2A ag – mouse Htr2a agonists via beta-arrestin recruitment, primary screen, cell-based, luminescence | 5-hydroxytryptamine receptor 2A (Mus musculus), P35363 | CHO-K1 mHTR2A beta-arrestin complementation; percent of 30 µM serotonin response | activation, % at 7.6 µM | hit rate 0.66% among 360,000;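 active means activation above a run cutoff, the mean activation of all tested compounds plus 3 SD, cut at about 14% in these data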
Target sequence (P35363 whole entry, looked up): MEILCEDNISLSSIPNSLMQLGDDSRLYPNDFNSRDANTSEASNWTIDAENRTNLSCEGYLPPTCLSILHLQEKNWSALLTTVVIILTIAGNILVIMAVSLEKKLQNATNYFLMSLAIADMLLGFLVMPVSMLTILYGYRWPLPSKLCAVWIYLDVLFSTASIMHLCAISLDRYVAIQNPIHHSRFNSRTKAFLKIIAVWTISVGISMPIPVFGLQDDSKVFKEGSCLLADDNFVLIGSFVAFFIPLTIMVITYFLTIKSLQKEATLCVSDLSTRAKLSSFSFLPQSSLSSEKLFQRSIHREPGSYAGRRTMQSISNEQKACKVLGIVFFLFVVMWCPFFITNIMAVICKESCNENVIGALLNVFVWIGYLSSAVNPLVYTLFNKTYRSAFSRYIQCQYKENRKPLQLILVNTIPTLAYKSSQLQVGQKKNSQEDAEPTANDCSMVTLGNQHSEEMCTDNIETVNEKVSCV
HTR5A ag – HTR5A agonists in luminescence cell assay, primary screen, counter-screen for OPRM1-OPRD1 heterodimer agonist project, full-deck HTS. 5-hydroxytryptamine receptor 5A (Homo sapiens), P47898. cell-based. activation, % at 9.3 µM. hit rate 0.61% among 340,000. AID 504692, 2011; in the data active means activation mostly above about 9.5%, no sharp cut-off; inactive means mostly below about 7.6%
HTR5A inv ag – HTR5A inverse agonists in luminescence cell assay, primary screen, counter-screen for OPRM1-OPRD1 heterodimer inverse agonist project, full-deck HTS; inhibition, % at 9.3 µM; hit rate 0.083% among 340,000; HTR5A cell line, inverse agonism; in the data active means inhibition mostly above about 23%, no sharp cut-off; inactive means mostly below about 18%
HGIII-sPLA2 inh – human group III sPLA2 inhibitors, primary screen, biochemical, QFRET, BODIPY PC-A2 liposome substrate | Group 3 secretory phospholipase A2 (Homo sapiens), Q9NZ20 | QFRET BODIPY PC-A2 liposome hydrolysis, fluorescence | inhibition, % at 12.2 µM | hit rate 0.56% among 370,000 | AID 743126, 2013;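 active means inhibition above mean plus 3 SD of compounds lying within the high and low control bounds, cut at about 19% in these data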
MOR-DOR inv ag – inverse agonists of MOR-DOR heterodimerization, primary screen, cell-based, luminescence | inhibition, % at 9.3 µM | hit rate 0.21% among 340,000 | Mu-type opioid receptor (Homo sapiens) + Delta-type opioid receptor (Homo sapiens), … | cell-based MOR-DOR heterodimer luminescence, inverse agonism | AID 504357, 2011; in the data active means inhibition above about 22%, passing the limit was not always enough
MOR-DOR ag – agonists of OPRM1-OPRD1 heterodimerization, primary screen, cell-based, luminescence. cells. activation, % at 9.3 µM. hit rate 0.3% among 340,000. AID 504326, 2011; in the data active means activation above about 18%
Large screens that a line does not name were inactive.

CCN1Cc2nnn(Cc3ccccc3)c2-c2cc(F)ccc2S1(=O)=O	none (no result: HTR2A ag, HTR5A ag, HTR5A inv ag, MOR-DOR inv ag, MOR-DOR ag)
COc1ccc(-c2ccc(C(=O)O)o2)c([N+](=O)[O-])c1	none
Cc1cccc(-c2cc(C(=O)Nc3ccncc3)c3ccccc3n2)c1	HTR5A ag 12, MOR-DOR ag 21
CCOC(=O)N1CCC(N2CCCC(C(=O)c3cc(C)c(OC)c(C)c3)C2)CC1 (stereo unspecified)	none
Cc1cccc(-c2cc(C(=O)Nc3cccnc3)c3ccccc3n2)c1	none
CCOc1ccc(NC(=O)c2cc(OC)nc3ccccc23)cc1	HTR5A ag 12
Cc1ccc(O)c(C=Nc2cc(C)ccc2O)c1	none (no result: HGIII-sPLA2 inh)
CC(C)c1ccc(OCC(=O)NNC(=S)NC(=O)c2cccs2)c(Br)c1	HTR5A ag 12
Cc1cccc(N2CCN(S(=O)(=O)c3ccc4c(c3)NC(=O)CS4)CC2)c1C	HTR5A ag 12
COCc1cn(-c2ccc3c(c2)[C@]2(CC(=O)N(C)C2c2ccccc2)C(=O)N3CC(C)C)nn1 (stereo partly specified)	none (no result: HTR2A ag, HTR5A ag, HTR5A inv ag, MOR-DOR inv ag, MOR-DOR ag)
Cc1ccc(-c2csc(NC(=O)CSc3nnc4c(n3)[nH]c3ccccc34)n2)cc1	HTR5A ag 13
Cc1cccc2c1N(CCCOc1ccc(C(C)(C)C)cc1)C(=O)C2=O	MOR-DOR inv ag 30 (no result: HGIII-sPLA2 inh)
C=CC(=O)Nc1cccc(Nc2nc(N[C@H]3CC[C@H](N(C)C)CC3)nc3c2ncn3C(C)C)c1	MOR-DOR ag 36 (no result: HGIII-sPLA2 inh)
C=CCN1[C@@H](C)COc2cccc(N3CCSCC3)c2S1(=O)=O	none (no result: HTR2A ag, HTR5A ag, HTR5A inv ag, MOR-DOR inv ag, MOR-DOR ag)
Cc1ccccc1NC(=O)[C@@H]1CC(=O)O[C@@H]1c1ccccc1	none (no result: HTR2A ag, HTR5A ag, HTR5A inv ag, MOR-DOR inv ag, MOR-DOR ag)
C=C(C)Cn1c(SCC)nc2ccccc2c1=O	HTR5A ag 12
CC(C)(C)OC(=O)N1CCC[C@H]1C(=O)Nc1ccc(C#N)cc1	HTR5A ag 9.6
COc1ccc(C(c2nnnn2C(C)(C)C)N2CCN(c3nc4ccccc4s3)CC2)cc1 (stereo unspecified)	none
O=[n+]1cc(-c2ccccc2)n([O-])c2c1CCCCC2	HTR5A ag 11
O=C(NNC(=S)NC(=O)c1ccc(F)cc1)c1ccncc1	none
CCCCOc1ccc(-c2c(C(=O)Nc3ccccc3)c(C)[nH]c(=S)c2C#N)cc1	HTR5A ag 14
CCOc1ccc(-n2c(SCC(=O)c3ccc4ccccc4c3)nnc2-c2cccc(Cl)c2)cc1	none (no result: HTR2A ag, HTR5A ag, HTR5A inv ag, MOR-DOR inv ag, MOR-DOR ag)
CN(C(=O)c1cccc(NC(=O)Cc2cccc(NC(=O)C3CCN(C(=O)c4ccccc4)CC3)c2)c1)C1CC1	HTR5A ag 9.1
Cc1ccc(S(=O)(=O)N/N=C/c2ccccc2F)cc1[N+](=O)[O-]	HTR5A ag 12
CNCCCCOc1ccccc1-c1ccccc1	HTR5A ag 9.9
Cc1cc(C(C)(C)C)cc(C)c1Cn1c2[n+](c3ccc(C(F)(F)F)cc31)CCCCC2	HTR5A ag 11
Cc1cccc(OC(=O)c2ccc3nccnc3c2)c1	HTR5A ag 9.4
CCOC(=O)N1CCC(N2C(=O)c3ccc(C(=O)NCc4ccc(F)cc4)cc3C2=O)CC1	none
CC(C)C[C@H]1COc2cc(N3CCSCC3)ccc2S(=O)(=O)N1C	none (no result: HTR2A ag, HTR5A ag, HTR5A inv ag, MOR-DOR inv ag, MOR-DOR ag)
O=C(NCc1cccs1)C1CCN(S(=O)(=O)c2cccc3cccnc23)CC1	HTR5A ag 14
COc1cccc(NC(=O)COC(=O)COc2cccc3c2OC(C)(C)C3)c1	none
CCCCCCCC/C=C\CCCCCCCC(=O)NCCO	none
COc1ccc(C(=O)SC2=NCCS2)cc1	HTR5A ag 12
O=C(C#Cc1ccccc1)Nc1ccc(F)cc1	HTR5A ag 9.0
COCC(=O)N1CCC(C(=O)NCC2COc3ccccc3O2)CC1 (stereo unspecified)	none (no result: HTR2A ag, HTR5A ag, HTR5A inv ag, MOR-DOR inv ag, MOR-DOR ag)
COC(=O)[C@]12C[C@H](CC(=O)N3CCN(C(=O)c4ccco4)CC3)C(=O)N(CCC3=CCCCC3)C1=C[C@H](C(C)(C)C)O[C@@H]2C	none (no result: HTR2A ag, HTR5A ag, HTR5A inv ag, MOR-DOR inv ag, MOR-DOR ag)
CCOC(=O)CNc1nc(Cl)nc(Nc2ccc(C)cc2)n1	HTR5A ag 14
Clc1nc(-c2ccccn2)nc2scc(-c3ccccc3)c12	HGIII-sPLA2 inh 21
Cc1ccc(-c2cc(C(=O)Nc3cccnc3)c3ccccc3n2)s1	HTR5A ag 10
N/C(=N\OC(=O)/C=C/c1ccc(Br)cc1)c1ccccn1	HTR5A ag 10
CCCCCCCCN1C(=O)[C@@H](CC(=O)N2CCN(C(=O)OCC)CC2)C[C@@]2(C(=O)OC)C1=C[C@H](COCc1ccccc1)O[C@@H]2C	none (no result: HTR2A ag, HTR5A ag, HTR5A inv ag, MOR-DOR inv ag, MOR-DOR ag)
Clc1c(Cl)c(Cl)c2n[nH]nc2c1Cl	HTR2A ag 18
O=C(N=Nc1c(O)[nH]c2ccc([N+](=O)[O-])cc12)c1ccccc1[N+](=O)[O-]	none
Cc1cccc(OCCCC(=O)Nc2nc3ccccc3[nH]2)c1	HTR5A ag 10
CC1CCN(c2nc(-c3cccnc3)nc3scc(-c4ccccc4)c23)CC1	none
COc1ccc(NC(=S)c2ccccc2)cc1	none
CN1CCN(S(=O)(=O)c2ccc(NC(=O)c3ccccc3F)cc2)CC1	HTR5A ag 8.6
Cc1ccnc(NC(=O)c2ccccc2[N+](=O)[O-])c1	none
CC(=O)Nc1ccc(NC(=O)C(=O)NCC(c2ccco2)N2CCc3ccccc32)cc1 (stereo unspecified)	none
CCOc1cc(C(c2c(C)[nH][nH]c2=O)c2c(C)[nH][nH]c2=O)ccc1OC(=O)c1cccc([N+](=O)[O-])c1	none
CC(Oc1ccccc1F)C(=O)Nc1ccc2ccccc2c1 (stereo unspecified)	HTR5A ag 11
Cc1cc(NS(C)(=O)=O)c(=O)n(Cc2cccc(F)c2)c1	HGIII-sPLA2 inh 23
O=C(CSc1ncn[nH]1)Nc1ccc(Cl)c(Cl)c1	HTR5A ag 8.7
CCc1ccc(Cn2c(=O)n(Cc3ccc(C(=O)NCCCOC)cc3)c(=O)c3ccccc32)cc1	none (no result: HTR2A ag, HTR5A ag, HTR5A inv ag, MOR-DOR inv ag, MOR-DOR ag)
C[C@H]1[C@@H](OC(=O)Nc2ccc(C(F)(F)F)cc2)CC[C@@]23CCCN2C(=O)CCC[C@@H]13	none (no result: HTR2A ag, HTR5A ag, HTR5A inv ag, MOR-DOR inv ag, MOR-DOR ag)
CN(CC(=O)NCc1ccco1)CC(=O)Nc1ccc(F)c(F)c1F	HTR5A ag 11
Cc1cccc(NC(=O)c2cc(-c3cccnc3)nc3c(C)cccc23)n1	HTR5A ag 11
Cc1cc(NC(=O)c2cc3cccc([N+](=O)[O-])c3[nH]2)ccc1F	HTR5A ag 12

Screening results as filed in PubChem BioAssay.
